Assay results as given in PubChem BioAssay (Tox21).
Records with an inconclusive call do not appear. Calls of active or inactive are those of the source. Unless noted, calls follow the shape of the dose curve; as a rule, active = well fitted curve in the direction sought with a large enough effect in the repeat runs; inconclusive = weak or mixed curves; inactive = no such curve, though single readings can be large; an effect the other way counts as inactive or inconclusive. Where a SMILES comes first, the peptide text is derived from it. [ ]: non-standard residue; d: D form. pGlu = O=C1CC[C@@H](C(=O)O)N1

Experiments:
[1] = target: Peroxisome proliferator-activated receptor delta (Homo sapiens) (UniProt Q03181); assay: qHTS assay to identify small molecule agonists of the peroxisome proliferator-activated receptor delta (PPARd) signaling pathway (AID 743212; calls by dose curve)
How it was run: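 GeneBLAzer UAS-bla HEK293H cells carrying a PPARδ construct were exposed to compounds at 37 °C. Beta-lactamase activity was read by FRET fluorescence after 2 h at room temperature with LiveBLAzer B/G substrate.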

[2] = qHTS assay to identify small molecule antagonists of the peroxisome proliferator-activated receptor delta (PPARd) signaling pathway - cell viability counter screen (AID 743213); also: nearly all actives have a fitted effect of over 50% in size
How it was run: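 Agonist-stimulated (L165041, 300 nM final) HEK293H PPARd UAS-bla cells are exposed to compounds for 17 h at 37 C, and ATP-based luminescence (CellTiter-Glo) from the same wells reports cytotoxicity.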

[3] = target: Peroxisome proliferator-activated receptor delta (Homo sapiens) (UniProt Q03181); assay: qHTS assay to identify small molecule antagonists of the peroxisome proliferator-activated receptor delta (PPARd) signaling pathway (AID 743215; active = well fitted inhibition curve with a large enough effect in the signal ratio in the repeat runs, not every such curve was filed as active; the % refers to the signal ratio; also: series mostly up to about 62 µM)
How it was run: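 HEK293H UAS-bla, PPARd; agonist L165041 300 nM final with cpd in DMSO; 37 C 17 h; FRET substrate, RT 2 h; fluorescence intensity.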

[4] = qHTS assay to identify small molecule agonists of the farnesoid-X-receptor (FXR) signaling pathway - cell viability counter screen (AID 743218); also: nearly all actives have a fitted effect of over 45% in size
How it was run: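 Parallel cytotoxicity test: compound-treated (16 h, 37 C) HEK 293T FXR-bla reporter cells were lysed with CellTiter-Glo and luminescence recorded.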

[5] = qHTS assay to identify small molecule antagonists of the farnesoid-X-receptor (FXR) signaling pathway - cell viability counter screen (AID 743221; active = well fitted cell-killing curve with a large enough effect in the repeat runs, not every such curve was filed as active; also: nearly all actives have a fitted effect of over 50% in size)
How it was run: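 Luminescence from CellTiter-Glo measures cytotoxicity in GeneBLAzer FXR-UAS-bla HEK 293T cells. Cells were exposed to compounds with 50 uM chenodeoxycholic acid (final) for 16 h at 37 C, in wells also used for the reporter readout.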

[6] = target: Vitamin D3 receptor (Homo sapiens) (UniProt P11473); assay: qHTS assay to identify small molecule agonists of the vitamin D receptor (VDR) signaling pathway (AID 743222; calls by dose curve)
How it was run: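 In VDR-bla cells, compound-induced beta-lactamase expression is quantified by FRET substrate fluorescence. Treatment lasts 16 h at 37C; substrate develops 2 h at room temperature.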

[7] = target: Vitamin D3 receptor (Homo sapiens) (UniProt P11473); assay: qHTS assay to identify small molecule antagonists of the vitamin D receptor (VDR) signaling pathway (AID 743223; active = well fitted inhibition curve with a large enough effect in the signal ratio in the repeat runs, not every such curve was filed as active; the % refers to the signal ratio)
How it was run: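 Antagonist mode uses 1alpha,25-dihydroxyvitamin D3 at 3 nM final as stimulus. VDR-bla cells receive compounds in DMSO, incubate 16 h at 37C, then a beta-lactamase FRET substrate for 2 h at room temperature before fluorescence measurement.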

[8] = qHTS assay to identify small molecule agonists of the vitamin D receptor (VDR) signaling pathway - cell viability counter screen (AID 743224); also: series mostly up to about 63 µM; nearly all actives have a fitted effect of over 50% in size
How it was run: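 Plated VDR-bla cells (4 h, 37C) received compound, incubated 16 h, then LiveBLAzer substrate 2 h RT; CellTiter-Glo added afterwards, luminescence read at 30 min.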

[9] = target: Bile acid receptor (Homo sapiens) (UniProt Q96RI1); assay: qHTS assay to identify small molecule agonists of the farnesoid-X-receptor (FXR) signaling pathway (AID 743220; active = well fitted activation curve with a large enough effect in the signal ratio in the repeat runs, not every such curve was filed as active; the % refers to the signal ratio)
How it was run: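 Beta-lactamase reporter under UAS control in GeneBLAzer FXR HEK 293T cells (5000/well) measured with LiveBLAzer FRET substrate after 2 h at room temperature. Compound exposure lasted 16 h at 37C.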

[10] = target: Bile acid receptor (Homo sapiens) (UniProt Q96RI1); assay: qHTS assay to identify small molecule antagonists of the farnesoid-X-receptor (FXR) signaling pathway (AID 743217; active = well fitted inhibition curve with a large enough effect in the signal ratio in the repeat runs, not every such curve was filed as active; the % refers to the signal ratio)
How it was run: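 GeneBLAzer FXR-UAS-bla HEK 293T, CDCA-stimulated (50 uM final). Compound treatment 16 h, 37 °C. Detection: beta-lactamase cleavage of B/G FRET substrate, fluorescence.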

Measured: outcome

Chain of Vitamin D3 receptor (Homo sapiens) (P11473 whole entry, looked up): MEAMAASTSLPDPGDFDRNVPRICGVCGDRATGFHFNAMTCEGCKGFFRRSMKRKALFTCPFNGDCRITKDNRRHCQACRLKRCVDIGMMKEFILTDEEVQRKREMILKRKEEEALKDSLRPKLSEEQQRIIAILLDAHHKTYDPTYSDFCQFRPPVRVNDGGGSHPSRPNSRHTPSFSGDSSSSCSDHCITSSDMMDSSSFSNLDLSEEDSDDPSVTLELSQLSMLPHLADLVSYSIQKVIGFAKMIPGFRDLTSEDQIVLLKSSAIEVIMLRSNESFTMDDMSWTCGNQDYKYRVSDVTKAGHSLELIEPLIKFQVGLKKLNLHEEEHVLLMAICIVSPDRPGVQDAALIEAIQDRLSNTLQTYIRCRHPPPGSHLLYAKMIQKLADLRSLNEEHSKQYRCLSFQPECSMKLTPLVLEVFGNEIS
Chain of Bile acid receptor (Homo sapiens) (Q96RI1 whole entry, looked up): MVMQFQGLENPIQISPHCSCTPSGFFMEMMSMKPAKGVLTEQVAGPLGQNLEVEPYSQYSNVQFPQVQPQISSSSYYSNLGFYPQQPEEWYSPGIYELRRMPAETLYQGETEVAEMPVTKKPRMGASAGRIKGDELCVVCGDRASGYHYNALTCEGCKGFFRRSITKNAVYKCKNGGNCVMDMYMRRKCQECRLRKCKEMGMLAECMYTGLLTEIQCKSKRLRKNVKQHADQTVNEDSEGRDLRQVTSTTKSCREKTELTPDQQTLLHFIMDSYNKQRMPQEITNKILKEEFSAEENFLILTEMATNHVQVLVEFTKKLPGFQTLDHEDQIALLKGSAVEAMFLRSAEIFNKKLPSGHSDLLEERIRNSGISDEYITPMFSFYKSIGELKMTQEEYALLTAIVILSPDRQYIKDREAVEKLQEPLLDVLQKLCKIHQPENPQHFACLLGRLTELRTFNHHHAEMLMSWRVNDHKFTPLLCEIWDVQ
Chain of Peroxisome proliferator-activated receptor delta (Homo sapiens) (Q03181 whole entry, looked up): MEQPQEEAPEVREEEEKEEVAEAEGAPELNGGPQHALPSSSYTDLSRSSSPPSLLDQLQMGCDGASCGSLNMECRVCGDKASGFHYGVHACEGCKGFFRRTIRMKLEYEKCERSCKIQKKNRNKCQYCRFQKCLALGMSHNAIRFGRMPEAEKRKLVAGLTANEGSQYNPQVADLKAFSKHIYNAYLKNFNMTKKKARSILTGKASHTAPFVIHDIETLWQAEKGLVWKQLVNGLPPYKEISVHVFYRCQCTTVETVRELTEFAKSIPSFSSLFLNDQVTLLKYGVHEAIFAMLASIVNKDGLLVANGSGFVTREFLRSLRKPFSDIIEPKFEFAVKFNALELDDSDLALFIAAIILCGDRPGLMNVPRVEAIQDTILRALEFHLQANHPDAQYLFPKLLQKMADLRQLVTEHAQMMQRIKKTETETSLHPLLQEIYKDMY

CC1=C(C/C=C(\C)CCC[C@H](C)CCC[C@H](C)CCCC(C)C)C(=O)c2ccccc2C1=O
not listed: [9] | [10]
inactive: all other assays above

CCOC(=O)C(=O)CCCCCCl
not listed: [10]
inactive: all other assays above

CCC(=O)OCc1ccccc1
not listed: [9] | [10]
inactive: all other assays above

CC1=CCC(O)(C(C)C)CC1 (configuration not stated)
not listed: [7] | [9] | [10]
inactive: all other assays above

CC(C)(C)OC(=O)c1cccc(N)c1
not listed: [9] | [10]
inactive: all other assays above

CNCCO
not listed: [4] | [6] | [7]
inactive: all other assays above

COc1ccc2cc1Oc1cc3c(cc1OC)CC[N+](C)(C)[C@H]3Cc1ccc(cc1)Oc1c(OC)c(OC)cc3c1[C@@H](C2)[N+](C)(C)CC3
not listed: [9] | [10]
inactive: all other assays above

CCCn1cc[n+](C)c1C
not listed: [9] | [10]
inactive: all other assays above

CN1CCN(c2cc3c(nn2)Oc2ccccc2N3C)CC1
not listed: [9] | [10]
inactive: all other assays above

CCNC(=O)[C@@H]1CCCN1C(=O)[C@H](CCCN=C(N)N)NC(=O)[C@H](CC(C)C)NC(=O)CNC(=O)[C@H](Cc1ccc(O)cc1)NC(=O)[C@H](CO)NC(=O)[C@H](Cc1c[nH]c2ccccc12)NC(=O)[C@H](Cc1cnc[nH]1)NC(=O)[C@@H]1CCC(=O)N1 ([pGlu]HWSYGLRP-NHEt)
not listed: [9] | [10]
inactive: all other assays above

CCOc1ccccc1OCC
not listed: [9] | [10]
inactive: all other assays above

Cc1nc2ccc(CN(C)c3ccc(C(=O)N[C@@H](CCC(=O)O)C(=O)O)s3)cc2c(=O)[nH]1
not listed: [10]
inactive: all other assays above

CCCCOCCOC(=O)COc1cc(Cl)c(Cl)cc1Cl
not listed: [9] | [10]
inactive: all other assays above

C=CN1CCCCCC1=O
not listed: [7] | [9] | [10]
inactive: all other assays above

Cc1ccc(C(=O)Nc2ccc(S(=O)(=O)O)c3cc(S(=O)(=O)O)cc(S(=O)(=O)O)c23)cc1NC(=O)c1cccc(NC(=O)Nc2cccc(C(=O)Nc3cc(C(=O)Nc4ccc(S(=O)(=O)O)c5cc(S(=O)(=O)O)cc(S(=O)(=O)O)c45)ccc3C)c2)c1
not listed: [9] | [10]
inactive: all other assays above

CC1=NS(=O)(=O)c2cc(Cl)ccc2N1
inactive: [1] | [2] | [3] | [4] | [5]

CC(=O)N[C@H]1[C@H]([C@H](O)[C@H](O)CO)OC(C(=O)O)=C[C@@H]1N=C(N)N
not listed: [7] | [9] | [10]
inactive: all other assays above

C=CCCCCCCCCC(=O)OCC
not listed: [7] | [9] | [10]
inactive: all other assays above

COCCOC[C@H](CC1(C(=O)NC2CCC(C(=O)O)CC2)CCCC1)C(=O)Oc1ccc2c(c1)CCC2 (some centres not stated)
not listed: [7] | [9] | [10]
inactive: all other assays above

CCOC(=O)c1ccccc1
not listed: [9] | [10]
inactive: all other assays above

CN1CCC(=C2c3ccccc3CCc3cccnc32)CC1
not listed: [9] | [10]
inactive: all other assays above

CCOC(=O)OC(C)OC1=C(C(=O)Nc2ccccn2)N(C)S(=O)(=O)c2ccccc21 (configuration not stated)
not listed: [7] | [9] | [10]
inactive: all other assays above

CC(=O)c1ccccc1[N+](=O)[O-]
not listed: [9] | [10]
inactive: all other assays above

CC(=O)O[C@@]12CO[C@@H]1C[C@H](O)[C@@]1(C)C(=O)[C@H](O)C3=C(C)[C@@H](OC(=O)[C@H](O)[C@@H](NC(=O)OC(C)(C)C)c4ccccc4)C[C@@](O)([C@@H](OC(=O)c4ccccc4)[C@H]21)C3(C)C
not listed: [7] | [10]
inactive: all other assays above

O=C(c1ccccc1)C1(O)CCCCC1
not listed: [9] | [10]
inactive: all other assays above

COC(=O)C1=C(C)NC(C)=C(C(=O)OC(C)C)C1c1cccc2nonc12 (configuration not stated)
not listed: [7] | [9] | [10]
inactive: all other assays above

CCNS(=O)(=O)c1ccc(C)cc1
inactive: [1] | [2] | [3] | [4] | [5] | [8]

CCCCCCCCCC[N+](C)(C)[O-]
inactive: [1] | [2] | [3] | [4] | [6] | [8]

CCCCCCCC1CCCC1=O (configuration not stated)
inactive: [1] | [2] | [3] | [4] | [5] | [8]

CC(=O)Oc1cccc(C)c1
inactive: [1] | [2] | [3] | [4] | [8]
